SMILES strings stand for the structures. Results with a measured potency or affinity are listed apart.

This test deals with Staphylococcus aureus. The following applies: Concentration 32 ug.mL-1; ASSAY_TEST Inhibition of Bacterial Growth; detection method Absorption (OD600); MEDIA CAMHB; plate type 384well; NBS; CORNING #3640; time 18 hr.
Turning to `Cl.N#Cc1c(Cl)nc(N)nc1NCCO`, the Inhibition (commonly the relative decrease from the control value, in per cent) is -0.92%.
With `C=CCNCc1cc2cc(OCCCC3CCN(Cc4ccccc4)CC3)ccc2[nH]1.O.O=C(O)C(=O)O.O=C(O)C(=O)O` the figure was 13.83%.
With `O=C(N/N=C/c1ccc([N+](=O)[O-])cc1)c1cc2ccccc2[nH]1` the figure was 11.24%; with `O=C(N/N=C/Cc1ccccc1)c1cc2ccccc2[nH]1`, 10.17%.
The value for `COc1ccc(CNNC(=O)c2cc3ccccc3[nH]2)cc1O` was 5.63%; that for `CC(=O)NC(=Cc1ccccc1)C(=O)O` was 13.69%.
For `CC(=O)NC=C1C(=O)OC(C)(C)OC1=O`, the Inhibition was 14.96%.
The value for `N#Cc1cc(Br)cc(Br)c1N` was 3.71%; that for `CCOc1nc(N)c(C#N)cc1C#N.Cl` was -3.52%; that for `Cl.OCC1CCN(Cc2ccccc2)CC1` was 26.15%.
The value for `COc1ccc(C2c3c(nc4c(c3N)CCCC4)Oc3ccc4ccccc4c32)c(OC)c1` (centres undefined) was 15.3%; that for `N#CC1(Br)C(=NBr)Oc2ccc3ccccc3c2C1c1ccccc1` (centres undefined) was 7.34%.
For the compound `N#Cc1c(N)nc(N2CCOCC2)c(C#N)c1-c1ccccc1`, the Inhibition was found to be 7.58%.
`Cc1ccc(C(O)SNNc2ncnc3c2c(C)nn3-c2ccccc2)cc1` (centres undefined): the Inhibition came out at 5.38%.
The value for `CCOC(=O)N/N=C/c1ccccc1` was -2.34%.
The value for `C=CCNc1nc(N)c(C#N)cc1C#N` was 40.4%.
With `O=Cc1cc2ccccc2nc1Cl`, the Inhibition came out at 19.39%.
With `Cc1[nH]c2ccc(OCc3ccccc3)cc2c1C(=O)NN` the figure was 3.15%; with `C#CCN1CCc2nc3nc(NC4CCN(Cc5ccccc5)CC4)c(C#N)cc3c(N)c2C1`, 26.68%.
With `CSC1=NC(=Cc2ccccc2)C(=O)N1C` the figure was 5.89%; with `O=C(N/N=C/c1c[nH]c2ccccc12)c1ccco1`, 13.11%.
As for `O=C1OC(c2ccccc2)=NC12CC2c1ccc([N+](=O)[O-])cc1` (centres undefined), the Inhibition is recorded as 9.12%.
For `CSC1=NC(=Cc2cn(C)c3ccccc23)C(=O)N1C`, the Inhibition is given as 3.9%.
With `O=C(O)C(=Cc1ccccc1)NC(=O)c1ccccc1` the figure was 14.72%; with `OCc1cc2ccccc2[nH]1`, 39.41%; with `COc1ccc(C2c3c(ccc4ccccc34)OC(=NBr)C2(Br)C#N)cc1` (centres undefined), 37.33%.
For `C#CCN(C)c1cc(Cl)nc(N)n1`, the Inhibition is 26.35%.
Turning to `COc1ccc2cc(C3C4=C(CC(C)(C)CC4=O)Oc4nc5c(c(N)c43)CCCCC5)c(Cl)nc2c1` (centres undefined), the Inhibition came out at 27.31%.
With `CC#CCN(Cc1ccccc1)c1nc(N)c(C#N)c(-c2ccccc2)c1C#N` the figure was 17.54%; with `CC(=O)Nc1n[nH]c2nc(N)c(C#N)c(-c3ccccc3)c12`, 38.27%; with `CC(=O)CC(=O)N1[C@@H]2C[C@H]3CCC2(CS1(=O)=O)C3(C)C`, 27.16%.
The value for `N#Cc1cc2c(N)c3c(nc2nc1Cl)CCCC3` was 35.71%.
The value for `Cc1ccc2nc(Cl)c(/C=N/NCc3ccccc3)cc2c1` was 26.2%; that for `CC(=O)Nc1nc(Cl)c(C#N)c(-c2ccccc2)c1C#N` was 21.15%; that for `N#CC1(Br)C(=NBr)Oc2c(ccc3ccccc23)C1c1ccc([N+](=O)[O-])cc1` (centres undefined) was 36.89%.
On to `c1ccc(CNc2ncnc3c2cnn3-c2ccccc2)cc1`, for which the Inhibition came out at 7.54%.
With `COc1ccc(C2C(C#N)=C(N)Oc3ccc4ccccc4c32)cc1` (centres undefined) the figure was 37.68%.
The value for `Cl.ClCCCN1CCCCC1` was 19.47%; that for `N#Cc1c(N)nc2[nH]nc(N)c2c1-c1ccccc1` was 40.83%.

These data come from ChEMBL document CHEMBL4513135, “CO-ADD screening of IQOG CSIS (Spain) compounds”.
